Screens deposited in PubChem BioAssay by Pan Lab, Icahn School of Medicine at Mount Sinai.
The sample as a whole holds a higher share of hits than the screen did.
ROC1-CUL1 inh: human ROC1-CUL1 E3 ligase inhibition; 140,000 compounds, 0.6% hits; P62877+Q13616; in vitro K48 di-Ub FRET, acceptor:donor ratio, 45 min; inhibition, % at 10 µM; in the data active = inhibition above about 25%
* marks the source's active call; other numbers are inactive results.

SMILES	ROC1-CUL1 inh
CCOC(=O)c1ccc(NCc2cc(Br)c(OCc3ccc(Cl)cc3Cl)c(OCC)c2)cc1	-14
CCCCCCCSc1nc2sc3c(c2c(=O)n1-c1ccc(C)cc1)CCCC3	1
COc1ccc(C(C2C(=O)Oc3ccc(C)cc3C2=O)C2C(=O)Oc3ccc(C)cc3C2=O)cc1 (stereo not given)	69*
O=C(c1ccc(S(=O)(=O)N2CCOCC2)cc1)N1CCN(Cc2ccc3c(c2)OCO3)CC1	3
COc1ccc(C(=O)c2coc3c2cc(O)c2ccccc23)cc1	13
COc1ccc(Cl)cc1/C=C1\C(=O)NC(=S)N(c2ccc(C)cc2C)C1=O	1
COc1cc(NCCCCCN)c2ncccc2c1	26*
Cc1ccccc1OCC(=O)NC(C(=O)N/N=C/c1ccc(OCc2ccccc2C#N)cc1)C(C)C (stereo not given)	96*
CO/C=C\C=C/c1nnn(-c2ccc(Cl)cc2)n1	38*
O=S(=O)(CNC(=S)c1ccccc1)c1ccccc1	35*
CCN(CC)S(=O)(=O)c1ccc(C(=O)Nc2ccc(Cc3ccc(NC(=O)c4ccc(S(=O)(=O)N(CC)CC)cc4)cc3)cc2)cc1	2
COC(=O)C1=NNC2C(=O)N(c3ccccc3C)C(=O)C12 (stereo not given)	8
CCc1ccc(N2NC(=O)/C(=C/c3ccc(-c4ccccc4F)o3)C2=O)cc1	-1
COc1ccc(/C=C/C(=O)Nc2ccc(C)c(Cl)c2)cc1OC	2
COCCO[C@H]1[C@H](NC(=O)C(C)C)c2ccccc2C12CCN(Cc1cccc(F)c1F)CC2	-6
Cc1ccc(C(=O)c2coc3c2C(=O)C(=O)C(Br)=C3)cc1	96*
CCCC1=NN2C(=N)/C(=C/c3ccc(-c4cccc(C(=O)O)c4)o3)C(=O)N=C2S1	11
COc1ccc(/C=C2\C(=O)N(Cc3ccco3)C(=O)N(C(C)C)C2=O)c(OC)c1	101*
CC(C)(C)c1cc(=O)n(-c2ccccc2)[nH]1	73*
O=C1NN(c2ccc(Cl)c(Cl)c2)C(=O)/C1=C\c1ccc(-c2ccc(Br)cc2C(=O)O)o1	71*
Cc1cc(=O)oc2cc(O)c(OCC(=O)O)cc12	7
CCN1CCC(NC2CCCc3nc(N(C)C)ncc32)CC1 (stereo not given)	-3
Cc1cccc(Oc2coc3cc(OC(=O)c4cccc(Br)c4)ccc3c2=O)c1	-7
CC(C)n1cc(NC(=O)c2ccc(C3CCCN3)s2)nn1 (stereo not given)	1
COc1ccc2c(c1)CCc1sc(NC(=O)c3ccc(Cl)cc3)nc1-2	11
SMILES	ROC1-CUL1 inh
CCCCCCOC(=O)C(CCCCN1C(=O)c2ccccc2C1=O)N1C(=O)c2ccccc2C1=O (stereo not given)	5
Cc1ccc(-c2cc(C(=O)Nc3sc4c(c3C(N)=O)CCC(C(C)(C)C)C4)c3ccccc3n2)o1 (stereo not given)	-2
CSc1cc(-c2ccccc2)nc(N)n1	5
CSc1nnc(-c2ccccc2N=CC2C(=O)N(c3ccccc3)N=C2C)c(=O)[nH]1 (stereo not given)	2
C=CCOc1c(Br)cc(CNc2ccc(C(=O)O)cc2)cc1OCC	9
CCN1C(=O)CC(CC(=O)N2CCN(C(=O)c3ccco3)CC2)(c2cccc(C(F)(F)F)c2)C1=O (stereo not given)	-1
NC(=O)Cn1cc(/C=C2\SC(=Nc3ccccc3)N(C3CCCC3)C2=O)c2ccccc21	-6
Cc1ccccc1N=Cc1cc2c(cc1[N+](=O)[O-])OCO2	-1
Cc1ccc(NC(=O)c2cc(C)oc2C)cc1	3
O=S(=O)(Nc1cc(Sc2ncn[nH]2)c(O)c2ccccc12)c1ccc2ccccc2c1	84*
COc1cc(/C=C2\SC(=S)N(c3cccc(C(F)(F)F)c3)C2=O)ccc1OCC(=O)O	-2
COc1ccc(/C=C2\CCC/C(=C\c3ccc(OC)c(OC)c3)C2=O)cc1OC	-4
COc1cc(/C=C2\SC(=O)N(Cc3ccc(F)cc3)C2=O)ccc1OCc1ccc(C(=O)O)cc1	17
CC1=NN(c2ccc(S(N)(=O)=O)cc2)C(=O)/C1=C\c1ccc(N(C)C)c(Br)c1	68*
CCN1CC(CN(C)C(=O)c2ccc(OC3CCN(C(=O)C4CC4)CC3)cc2)CC1=O (stereo not given)	6
O=C(O)c1ccc(Cn2cc(Cl)c([N+](=O)[O-])n2)cc1	-11
COc1nc2ccccc2cc1CNCc1cccnc1N1CCN(C(C)=O)CC1	-7
COc1ccc(C(=O)Nc2ccc3nc(SCC(=O)c4ccccc4)sc3c2)cc1	2
CCOc1cc(/C=C2\C(=O)NN(c3ccccc3)C2=O)cc(Cl)c1OCc1c(Cl)cccc1Cl	86*
O=C1NN(c2ccccc2)C(=O)/C1=C/c1ccccc1OCCCOc1ccccc1	9
Cc1cccc(COc2ccccc2/C=C2\C(=O)NN(c3ccccc3)C2=O)c1	8
Cc1ccc(N2C(=O)/C(=C/c3c4ccccc4cc4ccccc34)C(=O)N(c3ccccc3)C2=S)cc1C	-8
CC(=O)c1ccccc1-c1ccccc1C(C)=O	13
O=[N+]([O-])c1ccc(N=Cc2cc3c(cc2[N+](=O)[O-])OCO3)c(Br)c1	7
O=C1C=CC2(c3ccccc3-c3ccccc32)S(=O)(=O)C1	61*
SMILES	ROC1-CUL1 inh
CCOc1cc(/C=C2\SC(=O)N(c3ccc(Cl)cc3)C2=O)cc(Cl)c1O	8
CCOC(=O)C=CCn1nnn(-c2ccc(Cl)cc2)c1=O	2
CS(=O)(=O)N1CCc2onc(-c3ccc(-c4ccccc4)cc3)c2C1	2
COc1cc(NC(=S)NC2CCCCC2)c(OC)cc1Cl	7
COc1ccc(N=CC2C(=O)Oc3ccccc3C2=O)cc1 (stereo not given)	0
CCOc1ccc(C(c2c(C)[nH]n(-c3ccccc3)c2=O)c2c(C)[nH]n(-c3ccccc3)c2=O)cc1OC	8
Cc1ccc(-c2nn3c(N)c(C=C4C=Nc5ccccc54)c(=O)nc3s2)cc1	2
CCOC(=O)c1sc2ccccc2c1OC(=O)c1ccc(OC)cc1	1
COc1ccc(N2CCN(C(=O)Nc3cccc(Cl)c3)CC2)cc1	-9
COc1ccc(-c2cc(-c3ccccc3)nc3sc(C(=O)Nc4ccccc4C)c(N)c23)cc1	-5
CCSc1nnc(NC(=O)OC)s1	-6
Clc1ccc(C=Nc2ccc(Cl)cc2Cl)cc1	4
Cc1ccccc1OCC(=O)NC(C)C(=O)N/N=C\c1ccc2c(c1)n(C)c(=O)n2C (stereo not given)	9
Cc1ccc(N2C(=O)/C(=C/c3cc(C)n(C(C)C)c3C)C(=O)NC2=S)c(C)c1	-7
CCc1ccc(N2NC(=O)/C(=C/c3cccc(OC(C)=O)c3)C2=O)cc1	11
COc1ccc(-c2oc3ncn4nc(CSc5nc6ccccc6o5)nc4c3c2-c2ccc(OC)cc2)cc1	-5
COc1cc(/C=C2/C(=O)NN(c3ccc(C)cc3)C2=O)cc(Cl)c1OC	8
CCc1ccc(-c2nc3cc(NC(=O)/C=C\c4ccco4)ccc3o2)cc1	6
Clc1ccc(N2CCN(C3=Cc4ccccc4C3)CC2)cc1	3
COc1ccccc1/C=C/C(=O)c1ccccc1	2
COc1cc(/C=C2\C(=O)NN(c3ccccc3)C2=O)cc(Br)c1OCCCOc1ccc(Cl)cc1	55*
C#CCNC(=O)C[n+]1c2ccccc2n2nc3c(cc21)c1cccc2cccc3c21	0
O=C(N/N=C/c1cccc(Cl)c1Cl)c1ccc(O)c(O)c1	55*
COc1cc(CC2=NC(=O)N(CC(=O)Nc3cccc(C)c3)C2=O)cc(Cl)c1O	4
Cc1[nH]n(-c2ccccc2)c(=O)c1C(c1ccc(C(=O)O)cc1)c1c(C)[nH]n(-c2ccccc2)c1=O	-12
SMILES	ROC1-CUL1 inh
CC(OC1CC(=O)CC2C(=O)c3c(O)ccc(O)c3C(=O)C12)c1ccc2ccccc2c1 (stereo not given)	97*
CCN=C1CC=C(Br)C=C(C(=O)/C=C/c2ccc(N(C)C)cc2)C1=O	6
CC(=O)NC1=NC(=O)/C(=C/c2cc(C)n(-c3cccc(C(=O)O)c3)c2C)S1	50*
CC(CS)c1nnc(Br)c(N)n1 (stereo not given)	10
CCOc1cccc2c1Oc1nc(-c3ccccc3)nc(SCC(=O)Nc3ccc(F)cc3)c1C2	-10
OCCOc1ccccc1CN1CCCC(Nc2ccc3c(c2)OCO3)C1 (stereo not given)	-9
O=C(c1ccncc1)N1CCOC(CCc2ccccc2)C1 (stereo not given)	0
